In the assay the test system is MIWI (PIWIL1) piRISC loaded with L1MC piRNA (30 nt). Kind of assay: pre-steady-state target cleavage rate (min^-1); MIWI and MILI are mouse PIWI proteins and EfPiwi is from a freshwater sponge; tags in brackets are library labels; higher = faster piRNA-guided slicing of the target. Particulars: guide: L1MC piRNA 5'p-UAACUAAAUACUAUGCAAGCUGUAGGUCCU
Summed up:
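The pre-steady-state cleavage rate was obtained by Cleave-'n-Seq with a burst-and-steady-state fit. A transcribed, DNA-blocked target RNA library (0.1 nM) was mixed with 1 nM active affinity-purified piRISC carrying one synthetic guide, with or without 500 nM GTSF1 partner protein, in HEPES–potassium acetate buffer at 33 °C for 0–8 or 0–960 min. Uncleaved targets were sequenced and normalised to depth and to weakly complementary targets, with three trials pooled and k3 capped at 0.0001 min^-1.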

Setting [1] is: auxiliary factor: 500 nM mouse GTSF1.
Setting [2] is: auxiliary factor: none (no GTSF1).

± gives the standard deviation. Over roughly 8,200 sequences, “pre-steady-state target cleavage rate” has its median near 0.024; the highest 2% begin near 1.3. The list comes from a sample in which the highest values are over-represented; it also holds similar and randomly drawn sequences.

With UCCUGGAUGUCGAACGUAUGUAUUUUAGUUA, the “pre-steady-state target cleavage rate” value under setting [1] was less than 0.0001.

Consider UGGACCUACAACUUGCAUAGUAUUUAGUUA, for which the “pre-steady-state target cleavage rate” value is, setting by setting: under setting [1], 1.5 ± 0.062; under setting [2], 0.08 ± 0.013.

UCGACCAACAGCUUGCAUAGUAAUUAGUUA: the “pre-steady-state target cleavage rate” value is, setting by setting: under setting [1], 0.972 ± 0.041; under setting [2], 0.0305 ± 0.0074.

Turning to UCGACCUACAGCGUGCAUAGUAUUUAGUUA, the “pre-steady-state target cleavage rate” value under setting [1] was found to be 1.73 ± 0.072 and the “pre-steady-state target cleavage rate” value under setting [2] was found to be 0.0576 ± 0.0085.

With UCGACCUACAGCUUGGAUAGUAUUUAGUAA, the “pre-steady-state target cleavage rate” value turned out to be 0.859 ± 0.043 under setting [1] and 0.0299 ± 0.0054 under setting [2].

Regarding UGGACCUACAGCUUGCUUAGUAUUUAGUUA, the “pre-steady-state target cleavage rate” value came to 1.56 ± 0.094 under setting [1] and 0.0426 ± 0.011 under setting [2].

As for UCCUCCUACAGCUUGCAUAGUAUAAUGUUA, the “pre-steady-state target cleavage rate” value runs as follows: under setting [1], 0.346 ± 0.027; under setting [2], 0.0146 ± 0.0024.

For UCCUCCAACAGCUUGCAUAGUAUUUACUUA, the “pre-steady-state target cleavage rate” value reads like this: under setting [1], 0.267 ± 0.026; under setting [2], 0.0243 ± 0.0038.

For UCGACCUUCAGCUUGCUUAGUAUUUAGUUA, the “pre-steady-state target cleavage rate” value was determined as 1.33 ± 0.05 under setting [1] and 0.0363 ± 0.0088 under setting [2].

Consider UCCUGGAUGUGCUUGCAUAGUAUUCUAGUUA, for which the “pre-steady-state target cleavage rate” value came to 0.211 ± 0.037 under setting [1] and 0.0155 ± 0.0049 under setting [2].

As for AGGACCUAUCAGCUUGCAUAGUAUUUAGUUA, the “pre-steady-state target cleavage rate” value was 1.25 ± 0.055 under setting [1] and 0.0769 ± 0.013 under setting [2].

Turning to UCGUGCUACAGCUUGCAUAGUAUUUAGUAA, the “pre-steady-state target cleavage rate” value is 0.926 ± 0.053 under setting [1] and 0.0286 ± 0.0054 under setting [2].

Consider AGGACCUACAGCCUGCAUAGUAUUUAGUUA, for which the “pre-steady-state target cleavage rate” value under setting [1] was found to be 1.51 ± 0.063 and the “pre-steady-state target cleavage rate” value under setting [2] was determined as 0.0892 ± 0.017.

As to AGGAGGUACAGCUUGCAUAGUAUUUAGUUA, the “pre-steady-state target cleavage rate” value under setting [1] was determined as 1.5 ± 0.072 and the “pre-steady-state target cleavage rate” value under setting [2] stood at 0.0721 ± 0.011.

As for UCCUGGAACAGCUUCCAUAGUAUUUAGAAA, the “pre-steady-state target cleavage rate” value under setting [1] was determined as 0.00998 ± 0.0048.

Turning to UCCACCGUACAGCUUGCAUAGUAUUUAGUUA, the “pre-steady-state target cleavage rate” value is 1.18 ± 0.054 under setting [1] and 0.0628 ± 0.012 under setting [2].

With “AGGACCUACAGCUUGCAUAGUAUUUAGUUA [g2:g30:cont:t1A]”, the “pre-steady-state target cleavage rate” value runs as follows: under setting [1], 1.35 ± 0.057; under setting [2], 0.0941 ± 0.015.

“UGGACCUACAGCUUGCAUAGUAUUUAGUUC [g2:g29:cont:t1C]”: the “pre-steady-state target cleavage rate” value came out at 1.14 ± 0.068 under setting [1] and 0.0625 ± 0.012 under setting [2].

As to UCCUGGAUGUCGUUAGCAUAGUAUUUAGUUA, under setting [1], the “pre-steady-state target cleavage rate” value worked out at 0.0102 ± 0.0036.

In the case of UCCUCCAACAGCUUGCAUAGUAUUUAGUUA, the “pre-steady-state target cleavage rate” value under setting [1] was 1.37 ± 0.041 and the “pre-steady-state target cleavage rate” value under setting [2] came to 0.0735 ± 0.013.

For UCCUGGUACAGGAAGCAUAGUAUUUAGUAA, under setting [1], the “pre-steady-state target cleavage rate” value was found to be 0.0592 ± 0.011.

With UGGACCUACAGCUUGCAUAGCAUUUAGUUA, the “pre-steady-state target cleavage rate” value is 0.379 ± 0.025 under setting [1] and 0.0275 ± 0.0061 under setting [2].

With UCCUGGAUGAGCUUGCUUAGAAUUUAGUUA, the “pre-steady-state target cleavage rate” value by setting is: under setting [1], 0.0359 ± 0.0063; under setting [2], 0.00574 ± 0.0024.

On to UCCUGGUACUCGUUGCAUAGUAUUUAGUAA, for which the “pre-steady-state target cleavage rate” value under setting [1] is 0.0165 ± 0.0088.

With UCCUGGUUCAGGUUGCAUAGUAUUUAGUUA, the “pre-steady-state target cleavage rate” value reads like this: under setting [1], 0.711 ± 0.051; under setting [2], 0.0138 ± 0.0041.

With UGGACCUACAGCUUGCAUAGUUAAUAGAAA, the “pre-steady-state target cleavage rate” value under setting [1] stood at 0.0323 ± 0.01.

Regarding AGGACCUACAGCUAGCAUAGUAUUUAGUUA, the “pre-steady-state target cleavage rate” value is 1.16 ± 0.061 under setting [1] and 0.0412 ± 0.0085 under setting [2].

As to “UCCUGGAUCAGCUUGCAUAGUAUUUAGUUC [g2:g22:cont:t1C]”, the “pre-steady-state target cleavage rate” value turned out to be 1.14 ± 0.052 under setting [1] and 0.0609 ± 0.012 under setting [2].

AGGACCUACUGCUUGCAUAGUAUUUAGUAA: the “pre-steady-state target cleavage rate” value by setting is: under setting [1], 0.861 ± 0.077; under setting [2], 0.0651 ± 0.012.

In the case of UCCUGGAUGAGCUUGCAUAGUAUAUUGUUA, the “pre-steady-state target cleavage rate” value by setting is: under setting [1], 0.165 ± 0.021; under setting [2], 0.0157 ± 0.004.

For the sequence UCCACCUACAGACUUGCAUAGUAUUUAGUUA, the “pre-steady-state target cleavage rate” value by setting is: under setting [1], 0.606 ± 0.06; under setting [2], 0.0272 ± 0.0043.

For the sequence AGGACCUACGCUUGCAUAGUAUUUAGUUA, the “pre-steady-state target cleavage rate” value worked out at 1.27 ± 0.066 under setting [1] and 0.0719 ± 0.013 under setting [2].

UCGACCUACAGCAAGCAUAGUAUUUAGUAA: the “pre-steady-state target cleavage rate” value is, setting by setting: under setting [1], 0.818 ± 0.066; under setting [2], 0.00275 ± 0.0026.

Turning to UCCACCUACAGCUUGCAUAGUAUAUACAAA, the “pre-steady-state target cleavage rate” value under setting [1] was determined as 0.413 ± 0.089.

As to UGGACCUACAGCUUGCAUAGUUAAUAGUAA, the “pre-steady-state target cleavage rate” value under setting [1] came out at 0.0448 ± 0.01.

In the case of UGGACCUACACGAUGCAUAGUAUUUAGAAA, under setting [1], the “pre-steady-state target cleavage rate” value was 0.122 ± 0.016.

As for UCCUGGAACAGGUAGCAUAGUAUUUAGUUA, the “pre-steady-state target cleavage rate” value came to 0.266 ± 0.026 under setting [1] and 0.00407 ± 0.0017 under setting [2].

For UCCUGGUACAGCUUGCAUACAAUUUAGUAA, the “pre-steady-state target cleavage rate” value under setting [1] came out at 0.0076 ± 0.0052.

For the sequence UCCUCCUACAGCUUGUCAUAGUAUUUAGUUA, under setting [1], the “pre-steady-state target cleavage rate” value came to 0.44 ± 0.046.

In the case of UCCUGGAACAGCUUGGUAAGUAUUUAGUUA, the “pre-steady-state target cleavage rate” value under setting [1] stood at 0.00797 ± 0.0031.

AGGACCUACACUUGCAUAGUAUUUAGUUA: the “pre-steady-state target cleavage rate” value reads like this: under setting [1], 1.15 ± 0.043; under setting [2], 0.0736 ± 0.016.

Turning to AGGACCUACAGCUUGCAUAGUAUAUUAGUUA, the “pre-steady-state target cleavage rate” value is, setting by setting: under setting [1], 1.18 ± 0.097; under setting [2], 0.0609 ± 0.015.

Turning to “UGGACCUACAGCUUGCAUAGUAUUUAGUUU [g2:g29:cont:t1U]”, the “pre-steady-state target cleavage rate” value came to 1.62 ± 0.082 under setting [1] and 0.0974 ± 0.02 under setting [2].

Take UCCUGGAUCAGCUUGCAUAGUAUUUAGUA: the “pre-steady-state target cleavage rate” value by setting is: under setting [1], 0.838 ± 0.043; under setting [2], 0.0119 ± 0.0038.

Regarding UCCACCUACAGCUUCGAUAGUAUUUAGAAA, the “pre-steady-state target cleavage rate” value under setting [1] turned out to be 0.0807 ± 0.021.

For UCGACCUUCUGCUUGCAUAGUAUUUAGUUA, the “pre-steady-state target cleavage rate” value under setting [1] is 1.45 ± 0.048 and the “pre-steady-state target cleavage rate” value under setting [2] stood at 0.0653 ± 0.011.

UCGACCUACAGCUAGGAUAGUAUUUAGUUA: the “pre-steady-state target cleavage rate” value under setting [1] was determined as 1.29 ± 0.064 and the “pre-steady-state target cleavage rate” value under setting [2] was found to be 0.00874 ± 0.0021.

Take UCCUGCUACAGCUUGCAUAGUAAUUUCAAA: under setting [1], the “pre-steady-state target cleavage rate” value worked out at 0.278 ± 0.074.

As for UCCACCUACAGCUUGCGUAGUAUUUAGUUA, the “pre-steady-state target cleavage rate” value by setting is: under setting [1], 1.26 ± 0.049; under setting [2], 0.0423 ± 0.0094.

Regarding AGGACCUUCUGCUUGCAUAGUAUUUAGUUA, the “pre-steady-state target cleavage rate” value by setting is: under setting [1], 1.24 ± 0.042; under setting [2], 0.082 ± 0.015.

Consider UGGACCUACCAGCUUGCAUAGUAUUUAGUUA, for which the “pre-steady-state target cleavage rate” value runs as follows: under setting [1], 1.25 ± 0.1; under setting [2], 0.0599 ± 0.013.

Turning to UCCUCCUACAGCUUGCAUAGUUAUUAGAAA, under setting [1], the “pre-steady-state target cleavage rate” value stood at 0.0862 ± 0.022.

Consider UCCACCAUCAGCUUGCAUAGUAUUUAGUAA, for which the “pre-steady-state target cleavage rate” value by setting is: under setting [1], 0.68 ± 0.029; under setting [2], 0.0248 ± 0.0047.

With UCGACCUACAGCAUGCAUAGUAUUUAGAUA, the “pre-steady-state target cleavage rate” value is 0.538 ± 0.041 under setting [1] and 0.0119 ± 0.004 under setting [2].

Regarding UCCUGGAUCAGCAUUGCAUAGUAUUUAGUUA, the “pre-steady-state target cleavage rate” value by setting is: under setting [1], 0.875 ± 0.036; under setting [2], 0.0165 ± 0.0047.

In the case of UCCUCCUAGAGCUUGCUUAGUAUUUAGUUA, the “pre-steady-state target cleavage rate” value reads like this: under setting [1], 1.04 ± 0.059; under setting [2], 0.0213 ± 0.0041.

Take UCCUGGAUGUCCUUACAUAGUAUUUAGUUA: the “pre-steady-state target cleavage rate” value was found to be 0.0237 ± 0.0056 under setting [1] and 0.0041 ± 0.0017 under setting [2].

For UCCACCUACAGCUUGCAUAGUUUUUAGAUA, the “pre-steady-state target cleavage rate” value under setting [1] is 0.16 ± 0.029 and the “pre-steady-state target cleavage rate” value under setting [2] was 0.0077 ± 0.0023.

In the case of AGGACUUACAGCUUGCAUAGUAUUUAGUUA, the “pre-steady-state target cleavage rate” value reads like this: under setting [1], 1.39 ± 0.064; under setting [2], 0.0831 ± 0.012.

In the case of UGGACCUACAGCUCUGCAUAGUAUUUAGUUA, the “pre-steady-state target cleavage rate” value by setting is: under setting [1], 1.56 ± 0.11; under setting [2], 0.0566 ± 0.014.

As to UCCUGGAUGUCGAUGCAUAGUAUUGAGUUA, the “pre-steady-state target cleavage rate” value under setting [1] stood at 0.02 ± 0.006.

With UCGAGGUACAGCUUGCAUAGUAUUUUCAAA, the “pre-steady-state target cleavage rate” value was determined as 0.278 ± 0.038 under setting [1] and 0.00215 ± 0.0021 under setting [2].

For the origin of these results see the supplement of paper PMC10338343.
